Source: PubChem BioAssay AID652257 (The Scripps Research Institute Molecular Screening Center, 2013)
Screen size: about 370,000 compounds; about 4,800 (1.3%) were called active.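 The calls were made as follows: active = inhibition above about 21% made by adding two undisclosed values (limit read from the data); inactive = the rest.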 The sample as a whole holds a higher share of actives than the screen did.

These compounds were tested against Protein arginine N-methyltransferase 1 (Homo sapiens) (UniProt Q99873) (assay: human PRMT1 activity-probe blockers – biochemical, fluorescence polarization, primary screen (AID 652257)). Conditions: recombinant PRMT1, activity-based probe fluorescence polarization; at 2.79 µM; stronger effect = higher value.
Protein arginine N-methyltransferase 1 (Homo sapiens), sequence (Q99873 whole entry, looked up): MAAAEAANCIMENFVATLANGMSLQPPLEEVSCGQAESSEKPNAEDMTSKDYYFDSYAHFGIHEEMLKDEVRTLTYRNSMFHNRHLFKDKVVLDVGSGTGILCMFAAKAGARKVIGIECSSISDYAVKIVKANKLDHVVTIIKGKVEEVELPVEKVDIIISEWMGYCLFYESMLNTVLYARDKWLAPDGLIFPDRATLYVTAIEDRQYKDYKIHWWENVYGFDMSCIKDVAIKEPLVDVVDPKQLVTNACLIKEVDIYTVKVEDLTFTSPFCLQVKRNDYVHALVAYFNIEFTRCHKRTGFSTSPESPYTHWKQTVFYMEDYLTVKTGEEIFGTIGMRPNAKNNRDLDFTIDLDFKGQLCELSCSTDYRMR

inhibition, active:
COc1ccccc1NC(=O)/C=C/C(N)=O 62.4%
O=C(Oc1ccccc1C(=S)N1CCCCC1)c1cc([N+](=O)[O-])cc([N+](=O)[O-])c1 41.9%
COc1ccc(C2CC(c3cccs3)=Nc3ccccc3S2)cc1OC (stereo unspecified) 63.7%
COc1cccc2c1C(=O)c1c(O)c3c(c(O)c1C2=O)CC(O)(C(C)=NNC(=O)c1ccc(Cl)c(Cl)c1)CC3OC1CC(N)C(O)C(C)O1 (stereo unspecified) 179%
Cc1cccc2cc3c(N)c(C(=O)N4CCCc5ccccc54)sc3nc12 38%
Cc1cccc(Oc2c([N+](=O)[O-])c(=O)n(C)c3ccccc23)c1 30%
Cc1cc(C)c2nc(-c3ccco3)cc(C(=O)O)c2c1 36.4%
COc1ncnc2c1N=C1CC(C)(C)CC(N)=C1S2 33.2%
Cc1ccc(Cn2c(C)nc3c(c2=O)c2nc4ccccc4nc2n3Cc2ccco2)cc1 24.6%
NS(=O)(=O)c1ccc(NC(=O)COC(=O)c2c3c(nc4ccccc24)/C(=C\c2ccc4c(c2)OCO4)CCC3)cc1 139%
COc1ccc(NC(=O)CSc2nc(SC)ns2)c(OC)c1 36.5%
S=c1[nH]nc(-c2ccccc2)n1/N=C/c1c[nH]c2ccccc12 25.5%
CCC(=C/c1sc2ccc3ccccc3c2[n+]1C)/C=C1\Sc2ccc3ccccc3c2N1C 75.6%
CN(C)c1ccc(Nc2c3c4c(cccc4n(C)c2=O)C(=O)c2ccccc2-3)cc1 56.4%
CC(=O)NC1=NC(=O)CS1 71.7%
CCN1/C(=C/C(=S)Nc2ccccc2)Sc2ccccc21 64.6%
CCS(=O)(=O)c1cc([N+](=O)[O-])c(Sc2ccccc2N)s1 66.1%
COc1cccc(NC(=O)COC(=O)/C=C/c2ccco2)c1 34.6%
COC(=O)C[n+]1cccc2ccccc21 38.1%
COc1ccccc1/C=C/C=N/n1c(-c2ccc(Cl)cc2Cl)n[nH]c1=S 21.3%
CC(=NNC(=S)N1CCCCCC1)c1ccccn1 25.4%
O=C(Nc1nc(-c2ccco2)c(-c2ccco2)s1)c1ccco1 51.8%

inhibition, inactive:
O=C(NCc1cccs1)C1CCN(S(=O)(=O)c2ccccc2[N+](=O)[O-])CC1 -2.52%
COc1ccc(C)cc1NC(=S)Nc1ccccc1SC 1.24%
Cc1ccc(-n2c(C)cc(/C=C(\C#N)C(=O)NCC3CCCO3)c2C)cc1 (stereo unspecified) -0.82%
Cc1ccccc1NC(=O)COC(=O)c1ccc(Sc2ncn[nH]2)c([N+](=O)[O-])c1 -0.43%
O=C1CC[C@@H](COc2ccc3[nH]cc(-c4ccccc4)c3c2-c2ccccc2)N1 -0.73%
C[C@H](C(=O)N(C)c1ccccc1)[C@@H](O)c1ccc(Cl)cc1 -4.72%
COC(=O)[C@H](C(C)C)N(CCc1cn(Cc2ccccc2)nn1)S(=O)(=O)c1ccc(F)cc1Br 0.27%
COC(=O)c1cccc(Cn2ccc3ccc(-c4ccc5ccn(C(=O)c6ccccc6C)c5c4)cc32)c1 1.92%
CC[C@]1(O)C[C@@H]2CN(CCc3c([nH]c4ccccc34)[C@@](C(=O)OC)(c3cc4c(cc3OC)N(C)[C@H]3[C@@](O)(C(=O)OC)[C@H](OC(C)=O)[C@]5(CC)C=CCN6CC[C@]43[C@@H]65)C2)C1 4.62%
COCCn1c(SCC(=O)Nc2cc(Cl)ccc2OC)nc2c(c1=O)SC(C)C2 (stereo unspecified) -2%
CCOC(=O)C(=O)N(Cc1ccccc1)c1ccccc1C(=O)Nc1cc(OC)ccc1OC -1.5%
O=C(Cn1c(N2CCN(C/C=C/c3ccccc3)CC2)nc2ccccc21)c1ccccc1 0.25%
O=C(CSc1nnc(COc2ccccc2)n1-c1ccc(Cl)cc1)Nc1ccc2c(c1)OCO2 0.01%
CCC(=O)Nc1ccc2c(c1)C(=O)N(C)[C@@H]1CC[C@@H](CC(=O)NCCc3ccccc3)O[C@H]1CO2 1.16%
CCc1ccc(NC(=O)C(C)OC(=O)/C=C/c2cccc([N+](=O)[O-])c2)cc1 (stereo unspecified) -0.43%
O=c1c2ccccc2c(-c2ccc(Br)cc2)nn1Cc1ccccc1 3.02%
COc1ccc(Cl)cc1C=CC=NNC(=O)c1ccncc1 -0.1%
CCOC(=O)C1(Cc2ccccc2)CCN(Cc2cn(C(C)=O)c3ccccc23)CC1 2.34%
CCOC(=O)c1cc2c(ccn2C)n1CC(=O)N1CCC(C)CC1 1.01%
COc1cccc(N2CC(NS(=O)(=O)c3cccs3)CC2=O)c1 (stereo unspecified) 0.96%
Cc1n[nH]c(=O)c2c(NC(=O)COC(=O)c3ncc(Cl)c(Cl)c3Cl)oc(C)c12 7.67%
CC(C)(C)NC(=O)C(c1cccnc1)N(C(=O)c1cnco1)c1ccc(C(C)(C)C)cc1 (stereo unspecified) 1.45%
CN1CCN(C(=O)c2cnn(-c3ccccc3)c2NC(=O)c2ccc([N+](=O)[O-])cc2)CC1 4.06%
COc1cccc(Cn2cc(COC(=O)Nc3ccc(F)cc3)nn2)c1 0.72%
C=CCn1c2c(c3ccccc31)CCC2 0.09%
Cc1cc(C)cc(C(=O)N2CCN=C2SCc2ccc([N+](=O)[O-])cc2)c1 -6.78%
CCNC(=O)COc1cc(C)c(Br)c(C)c1 -2.57%
Brc1ccccc1C1N=C(c2ccccc2)NO1 (stereo unspecified) 3.27%
CC1=C(C(=O)N(C)C)CC(CC(=O)NCCN2CCOCC2)C(=O)N1Cc1ccccc1 (stereo unspecified) -1.74%
CN(C(=O)c1cccc(NC(=O)Cc2cccc([N+](=O)[O-])c2)c1)C1CCCCC1 -0.61%
CN(C)C(CNC(=O)CCCOc1ccccc1)c1ccco1 (stereo unspecified) -0.86%
O=C(CCS(=O)(=O)c1ccccc1)Nc1ccc(Cl)c(Cl)c1 1.21%
O=C(CSc1nnc(COc2ccccc2)n1Cc1ccco1)c1ccc2ccccc2c1 4.78%
COc1ccc2c(c1)CN1CN(CCc3ccccc3)S(=O)(=O)CC21 (stereo unspecified) -7.45%
COC(=O)[C@]12C[C@H](CC(=O)N3CCOCC3)C(=O)N(Cc3ccc(Cl)cc3Cl)C1=C[C@H](C(C)C)O[C@@H]2C1CC1 3.55%
CCOc1ccc(NC(=O)CSc2nc3c(c(=O)n2-c2ccccc2OC)SCC3)cc1 5.66%
CC(=O)OC1CCC2C3CCC4=C(CC(F)C(=O)C4)C3CCC12C (stereo unspecified) -4.66%
Cc1ccc(CSCC(N)C(=O)O)cc1 (stereo unspecified) 0.39%
CCOC(=O)c1ccc(N2C(=O)CC(N3CCN(C(=O)c4ccccc4)CC3)C2=O)cc1 (stereo unspecified) -1.22%
Cc1c(C#N)c(NC(=O)c2ccccc2)n(Cc2ccccc2)c1C -3.16%
O=C(CSc1nnc(-c2cccs2)n1Cc1ccco1)c1ccc2c(c1)OCO2 1.9%
C=CCn1c(=NC(=O)c2cccs2)sc2cc(NC(C)=O)ccc21 4.42%
Cc1ccc(C(=O)NCC(=O)NC2CC2)cc1 -3.08%
Cc1ccc(NC(=O)Nc2cc(C)nn2-c2ccccc2)cc1 -2.65%
O=C(Cn1nc(C(=O)O)c2ccccc2c1=O)Nc1ccc(F)cc1 2.28%
CCC(C)(C)NC(=O)C(c1cccc(OC)c1OC)N(CC(C)C)C(=O)CCC(=O)Nc1cc(C)on1 (stereo unspecified) -2.2%
CCc1ccccc1N1C(=O)C2C3CC(=O)C(c4ccccc43)C2C1=O (stereo unspecified) -4.03%
C=CCn1c(N)cc(=O)nc1SCC(=O)Nc1cccc2ccccc12 -1.49%
O=C(c1ccc(S(=O)(=O)NCc2ccco2)cc1)N1CCN(c2ccccc2)CC1 -5.34%
CNc1nc(=O)n(C2CCCO2)cc1C (stereo unspecified) 4.11%
O=C(CSc1nnc(-c2ccccn2)n1-c1ccccc1)Nc1ccc2cn[nH]c2c1 1.03%
COc1ccc(COCCN2CCN(S(=O)(=O)c3ccccc3)CCC2=O)cc1 1.29%
Cc1cccc(N2CCN(C(=O)c3cc4c(=O)[nH]c5ccccc5c4n3C)CC2)c1C -1.76%
COc1ccc(C)cc1NC(=S)N1CCOCC1 -1.44%
Cc1cc(=O)cc(C)[nH]1 -3.92%
CC(C)(C)NC(=O)CSC(=Nc1ccccc1F)NC#N 8.54%
CCOC(=O)[C@]12CCCC3=C1N(CCC3)C(=O)[C@@H](CC(=O)N1CCSCC1)C2 -9.78%
CCCOc1ccc(Oc2c(Cl)cnn(Cc3cccc4ccccc34)c2=O)cc1 1.97%
CCOC(=O)c1ccn(-c2nc(-c3ccco3)cc(C(F)(F)F)n2)n1 3.19%
NC(=O)C1(N2CCCC2)CCN(Cc2ccccc2)CC1 2.71%
Cc1ccc2nc(CN(C)C(=O)[C@@H](Cc3ccccc3)NC(=O)[C@H]3O[C@@H](n4ccc(=O)[nH]c4=O)[C@H](O)[C@@H]3O)[nH]c2c1 1.16%
COC(=O)c1cc(S(=O)(=O)N2CCN(C(=O)C3CCCO3)CC2)cn1C (stereo unspecified) -1.95%
CC(C)NC(=O)NNc1c(Cl)cncc1Cl -2.84%
CCOc1ccc(N(CC(=O)NCCc2ccc(F)cc2)S(=O)(=O)c2ccccc2)cc1 1.75%
O=C(O)c1[nH]c2ccccc2c1C(c1cccc(O)c1)c1c(C(=O)O)[nH]c2ccccc12 -1.91%
Cc1cc(Cl)ccc1C(=O)C1CCCN(C(=O)c2nonc2C)C1 (stereo unspecified) -0.28%
CC(NC(=S)NC1CCCCC1)C(c1ccccc1)N1CCOCC1 (stereo unspecified) 0.42%
CCOC(=O)C1(Cc2cccc(OC)c2)CCCN(C(=O)CCSC)C1 (stereo unspecified) 2.68%
O=C(NCc1ccccc1)[C@@H]1CCCN1C(=O)[C@H]1CCCN1C(=O)c1cccc(Cl)c1 -3.52%
